Screening data: PubChem BioAssay, National Center for Advancing Translational Sciences (NCATS)
KB-3-1 tox = kills parental KB-3-1 adenocarcinoma cells | KB-3-1 viability, CellTiter-Glo ATP luminescence, 72 h | Potency, µM (highest dose often 46.1 µM), most hits filed as cytotoxic | hit rate 1.4% among 400,000 | AID 1347075; note: nearly all actives have a fitted effect of over 60% in size
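Parental KB-3-1 adenocarcinoma cells in phenol-red-free DMEM with 10% FBS were pin-treated with compounds at several concentrations, incubated 72 h at 37 °C, and viability read by CellTiter-Glo luminescence; concentration-effect curves were fitted after normalization.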
ATXN2 expr inh = inhibitors of ATXN2 expression | HEK-293 ATXN2-luciferase reporter, luminescence, 24 h | Potency, µM (top dose mostly 57 µM), usual class: inhibitors | hit rate 0.72% among 360,000 | AID 1745845; note: nearly all actives have a fitted effect of over 55% in size
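qHTS (up to 57 uM final) was run with 24 h compound exposure of reporter cells at 37 °C. Each well was multiplexed: SteadyGlo luminescence measured ATXN2-luciferase expression after a fluorogenic Gly-Phe-AFC viability readout (25 uM final).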
S2 tox = reduces viability in counter-screen for ATXN expression inhibitors. hit rate 0.49% among 400,000. Potency, µM (series often up to 56.7 µM), most hits filed as cytotoxic. S2 cells (HEK-293 line with an ATXN2-luciferase reporter) viability, CellTiter-Fluor protease fluorescence, 24 h; note: nearly all actives have a fitted effect of over 40% in size
HT1080 IDH1KD tx = HT-1080 IDH1 knockdown cell toxicity (counter line) | hit rate 2% among 360,000 | AID 686971 | HT-1080 IDH1 knockdown viability, ATP luminescence, 48 h | Potency, µM (top dose mostly 46.1 µM), actives largely listed as cytotoxic
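Knockdown cells (IDH1KD HT-1080) received compounds 2 h after plating at 750 cells/well and were kept 48 h at 37 °C in 5% FBS RPMI. A CellTiter-Glo luminescence read gave % activity for curve fitting.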
KB-V1 cytotox = kills drug-selected multidrug resistant KB-V1 cells; KB-V1 MDR cells viability, CellTiter-Glo, 72 h; Potency, µM (titrated, usually from 46.1 µM), actives largely listed as cytotoxic; hit rate 3.4% among 400,000; note: nearly all actives have a fitted effect of over 60% in size
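Cells of the MDR subline KB-V1 are plated, dosed with compound at multiple concentrations, and incubated 72 h at 37 degrees C; CellTiter-Glo is then added and luminescence read after 10 min.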
HT1080-NT tox = kills 2HG-producing HT-1080-NT fibrosarcoma cells; AID 686970; HT-1080-NT fibrosarcoma viability, CellTiter-Glo ATP luminescence, 48 h; Potency, µM (highest dose often 46.1 µM), actives largely listed as cytotoxic; hit rate 1.6% among 360,000;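 note: NT is the 2HG producing partner of a matched IDH1 knockdown line; nearly all actives have a fitted effect of over 55% in size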
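A 48-hour cytotoxicity screen used HT-1080-NT cells plated 2 hours before compound delivery. ATP-based CellTiter-Glo luminescence measured viability, normalized to DMSO and no-cell controls.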
Each line names hits and unclear results; the compound was inactive in the other large screens; ! = repeats disagree. Sampled rows, rich in hits. Any-hit rate of the full collection: about 6.2%. Calls come from the whole dose curve; as a rule, active = well fitted curve in the direction sought with a large enough effect; inconclusive = small, poorly fitted or top-dose-only effect, or another doubt; inactive = no such curve, though single readings can be large; an effect the other way counts as inactive or inconclusive.

O=S1(=O)OC(c2ccc(O)cc2)(c2ccc(O)cc2)c2ccccc21	S2 tox inconclusive (no result: KB-3-1 tox, HT1080 IDH1KD tx, KB-V1 cytotox, HT1080-NT tox)
COc1ccc(NS(=O)(=O)c2ccc(NC(=O)c3ccccn3)cc2)cc1	none
CCCCCOC(=O)c1[nH]c2c(c1C)C(=O)C(C(=O)OC)C(C)C2 (configuration not stated)	KB-3-1 tox inconclusive, KB-V1 cytotox 18µM
CCCCCCCCCCCCCCCC[n+]1ccc(/C=N/O)cc1	KB-3-1 tox 2.9µM, ATXN2 expr inh inconclusive, S2 tox inconclusive, HT1080 IDH1KD tx 23µM, HT1080-NT tox 21µM
Cn1c(=O)[nH]c(=O)c2c1nc(CN1CCN(c3cccc(Cl)c3)CC1)n2CCc1ccccc1	HT1080 IDH1KD tx inconclusive, KB-V1 cytotox inconclusive, HT1080-NT tox inconclusive
COc1ccc(C2CC(=O)N(CC(=O)Nc3ccc(C)c(Cl)c3)c3ccccc3S2)cc1OC (configuration not stated)	KB-3-1 tox inconclusive, KB-V1 cytotox 18µM (no result: HT1080 IDH1KD tx, HT1080-NT tox)
NC(CO)c1csc(NC(=O)Nc2ccccc2Cc2ccccc2)n1 (configuration not stated)	none
Nc1nc(-c2ccccc2)nc2sc3c(c12)CCCC3	KB-V1 cytotox 23.1µM
S=C(Nc1ccc(Cl)cc1)NC1CC2CCC(C1)N2Cc1ccccc1 (configuration not stated)	KB-3-1 tox inconclusive, HT1080 IDH1KD tx 18µM, KB-V1 cytotox inconclusive, HT1080-NT tox inconclusive
CC(CCc1ccccc1)NCc1ccc(Cl)cc1Cl (configuration not stated)	none
COc1ccccc1N1CCN(c2nc3c(C)cccn3c(=O)c2C=O)CC1	HT1080 IDH1KD tx inconclusive, KB-V1 cytotox 23µM
CCOC(=O)N1CCN(C(=O)CN(c2cccc(C)c2)S(=O)(=O)c2ccccc2)CC1	KB-V1 cytotox 2.91µM
CC(C)Cn1c(CN(C)Cc2ccccc2)nc2c1c(=O)n(C)c(=O)n2C	S2 tox inconclusive
Cc1ccc(S(=O)(=O)Nc2cccc3c2O[C@H](CN(C)C(=O)Nc2cccc4ccccc24)[C@H](C)CN([C@H](C)CO)C3=O)cc1	ATXN2 expr inh inconclusive, S2 tox inconclusive
Cc1ccc(C(=O)Nc2ccc(-c3nc4ccccc4s3)cc2C)cc1C	KB-3-1 tox inconclusive (no result: HT1080 IDH1KD tx, HT1080-NT tox)
CC(C)(C)CC(C)(C)NC(=S)NC1CCN(Cc2ccccc2)CC1	KB-3-1 tox inconclusive, ATXN2 expr inh inconclusive, S2 tox inconclusive, KB-V1 cytotox 5.2µM
CCc1nnc(NC(=O)c2ccc(OC)c(S(=O)(=O)N3CCCC3)c2)s1	KB-V1 cytotox 21µM
CCCN1C(=O)/C(=N\OCC(=O)NC23CC4CC(CC(C4)C2)C3)c2ccccc21	KB-V1 cytotox 16.4µM
C/C(=N\NC(=O)c1cc(C)nc2ccccc12)c1ccco1	none
COc1ccc(C(=O)CC(c2ccccc2)C2C(=O)CCCC2=O)cc1 (configuration not stated)	none
COc1ccc(C2CC(c3ccccc3)=NN2c2ccc(N)cc2)cc1 (configuration not stated)	KB-3-1 tox inconclusive, HT1080 IDH1KD tx inconclusive, KB-V1 cytotox 21µM, HT1080-NT tox inconclusive
CCC(=O)Nc1cc(ON=C(C)C)cc([N+](=O)[O-])c1	none
Clc1ccc2[nH]c(-c3ccccc3)cc2c1	KB-V1 cytotox inconclusive
O=C1CC[C@@H](CN(Cc2cccnc2)C2CCN(c3ccc(NC(=O)c4cnccn4)cc3)CC2)N1	none (no result: KB-3-1 tox, ATXN2 expr inh, HT1080 IDH1KD tx, KB-V1 cytotox, HT1080-NT tox)
C=CCn1c(SCc2ccc(Cl)cc2)nc2cc(C(=O)N3CCC(C(N)=O)CC3)ccc2c1=O	KB-3-1 tox inconclusive, KB-V1 cytotox 25.9µM
COc1cc(C2CC(=O)N(CC(=O)Nc3ccccc3F)c3ccccc3S2)cc(OC)c1OC (configuration not stated)	ATXN2 expr inh inconclusive, S2 tox inconclusive, KB-V1 cytotox inconclusive (no result: HT1080 IDH1KD tx, HT1080-NT tox)
COc1c(Cl)cc(C(=O)NN)cc1Cl	HT1080 IDH1KD tx 2.6µM, HT1080-NT tox 2.1µM
N#Cc1ccccc1NC(=O)CSC1=Nc2ccccc2C2CC=NN12 (configuration not stated)	S2 tox inconclusive
COc1cccc(/C=N/NC(=O)c2ccc(=O)[nH]n2)c1O	HT1080 IDH1KD tx 23µM, HT1080-NT tox inconclusive (no result: ATXN2 expr inh)
CC(=O)c1ccc(N2CCC(c3cc(-c4ccc(Cl)cc4Cl)n[nH]3)CC2)c([N+](=O)[O-])c1	KB-3-1 tox inconclusive, ATXN2 expr inh inconclusive, S2 tox inconclusive, HT1080 IDH1KD tx inconclusive, KB-V1 cytotox 15µM, HT1080-NT tox 14µM
CCOC(=O)N1CCN(C(=O)CN(c2ccc(Cl)c(C(F)(F)F)c2)S(C)(=O)=O)CC1	KB-V1 cytotox 23.1µM
Cc1ccc(NS(=O)(=O)c2cc3c(cc2Cl)NC(=O)C3)cc1C	none (no result: ATXN2 expr inh, S2 tox, HT1080 IDH1KD tx, HT1080-NT tox)
